Screens deposited in PubChem BioAssay by National Center for Advancing Translational Sciences (NCATS).
HepG2 tox: counter-screen for TGF-b inhibitors: cytotoxicity in HepG2 cells; HepG2 CAGA-GFP viability, ATP luminescence, 18 h; Potency, µM (top dose mostly 46.1 µM), inactives show top-dose activity change, negative = cytotoxicity, hits mostly cytotoxic; 410,000 tested, 0.76% active; AID 588856; also: potency is read from the fitted curve at half-maximal effect
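CellTiter-Glo luminescence gave cytotoxicity after 18 hours at 37 degrees C. The cells were HepG2 CAGA-GFP in 1% FBS DMEM, stimulated with 500 pg/mL TGF-beta after compound addition. %Activity was normalised to no-cell wells (complete cell-killing) and DMSO (no toxicity), and curves were fitted and classified.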
TGFb SMAD3 inh: TGF-b pathway inhibition; HepG2 CAGA-GFP TGF-b/SMAD3 reporter, GFP fluorescence, 18 h; TGF-beta stimulated, 500 pg/mL final; Potency, µM (doses to about 46.1 µM), without a hit: top-dose activity, negative = inhibition, most hits filed as inhibitors; 410,000 tested, 1.2% active; AID 588855; also: potency is read from the fitted curve at half-maximal effect; % is scaled to controls: 0 for no effect and ±100 for the full control effect; nearly all actives have a fitted effect of over 65% in size
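First, reporter cells (HEPG2 CAGA-GFP) rested 2 h at 37 degrees C. Next, compounds were pinned in and TGF-beta added to 500 pg/mL final. After 18 h, GFP was imaged per cell and summed per well.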
TDP1 cell noCPT: qHTS for Inhibitors of human tyrosyl-DNA phosphodiesterase 1 (TDP1): qHTS in cells in absence of CPT; DT40 Tdp1-/- hTDP1 cells, no CPT, ATP luminescence, 48 h; Potency, µM (titrated, usually from 46.2 µM), inactives show top-dose activity change, negative = growth inhibition, usual class: inhibitors; 420,000 tested, 15% active; also: potency is read from the fitted curve at half-maximal effect; % is scaled to controls: 0 for no effect and ±100 for the full control effect; nearly all actives have a fitted effect of over 55% in size
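Readout: luminescence from CellTiter-Glo after 30 min in the dark at RT. Cells: DT40 Tdp1-/- with stable hTDP1, 400/well. Exposure: compounds alone, ≥48 hr, 37 °C.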
IL1B secr inh: inflammasome signaling inhibition, IL-1 beta readout. activity change, % at 57.5 µM. AID 743279. 360,000 tested, 4.7% active. THP-1 LPS/ATP IL-1B secretion, AlphaLISA, 16 h; active compounds read low; in the data active = activity change below about -50%; inconclusive = mostly about -30% to -49%; also: % is scaled to controls: 0 for no effect and ±100 for the full control effect
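Secreted IL-1B measured by AlphaLISA bead assay after 16 h compound exposure of THP-1 cells; compounds (final up to 57.5 uM) added 1 h before LPS (250 ng/mL) and ATP (1.25 mM) stimulation; lower signal means less secretion.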
TDP1 cell CPT: DT40-hTDP1 cell growth loss with CPT | chicken DT40 Tdp1-/-;hTDP1 cells + 20 nM CPT, ATP luminescence, 48 h | Potency, µM (doses to about 46.2 µM), for the others: top-dose activity change, negative = growth inhibition, most hits filed as inhibitors | 420,000 tested, 12% active | AID 686979; also: potency is read from the fitted curve at half-maximal effect; % is scaled to controls: 0 for no effect and ±100 for the full control effect; nearly all actives have a fitted effect of over 55% in size
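Cell growth measured by CellTiter-Glo luminescence after a minimum 48 h, 37 C compound exposure with 20 nM CPT in Tdp1-knockout DT40 cells stably expressing hTDP1, seeded 400/well; qHTS titration format.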
ASM inhibitor: human S-ASM enzyme inhibition | placental ASM, HMU-PC fluorogenic substrate, 60 min | Potency, µM (doses to about 57.5 µM), for inactives: at the top dose activity change, negative = inhibition, most hits filed as inhibitors | 340,000 tested, 0.006% active | AID 504937; also: potency is read from the fitted curve at half-maximal effect
Target sequence (P17405 47-631 limits assumed): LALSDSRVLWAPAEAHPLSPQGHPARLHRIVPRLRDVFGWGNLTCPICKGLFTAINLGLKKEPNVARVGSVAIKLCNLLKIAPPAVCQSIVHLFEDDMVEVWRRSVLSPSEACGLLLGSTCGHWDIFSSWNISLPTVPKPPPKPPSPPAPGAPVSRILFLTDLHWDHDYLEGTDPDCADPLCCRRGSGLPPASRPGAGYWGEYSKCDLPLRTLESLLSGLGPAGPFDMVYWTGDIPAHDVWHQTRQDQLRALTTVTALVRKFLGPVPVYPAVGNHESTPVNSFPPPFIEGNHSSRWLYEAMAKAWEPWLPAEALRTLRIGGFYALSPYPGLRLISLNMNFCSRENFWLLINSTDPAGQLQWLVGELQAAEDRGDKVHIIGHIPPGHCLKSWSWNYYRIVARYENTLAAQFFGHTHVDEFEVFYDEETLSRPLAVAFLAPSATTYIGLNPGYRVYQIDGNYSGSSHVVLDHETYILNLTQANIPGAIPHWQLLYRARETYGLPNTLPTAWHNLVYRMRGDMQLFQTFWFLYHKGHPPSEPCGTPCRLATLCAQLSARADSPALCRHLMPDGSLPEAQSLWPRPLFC
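Fluorescence read-out (Ex 386 nm, Em 447 nm) after stopping the reaction at pH 10. Enzyme: ASM from human placenta; substrate HMU-PC0, 9 uM final; 60 min, 37 °C. Compound preincubation 10 min, ambient temperature.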
Starred values were filed as active, the others as inactive; i = inactive; u = inconclusive; x = no result given; [ ] = remark or other dose. A selection: hits, their analogues and other compounds. The true share with any hit is near 19%. Unless noted, calls follow the shape of the dose curve; as a rule, active = well fitted curve in the direction sought with a large enough effect; inconclusive = small, poorly fitted or top-dose-only effect, or another doubt; inactive = no such curve, though single readings can be large; an effect the other way counts as inactive or inconclusive.

SMILES	HepG2 tox	TGFb SMAD3 inh	TDP1 cell noCPT	IL1B secr inh	TDP1 cell CPT	ASM inhibitor
C#CCN(C[C@@H]1[C@@H](OC(=O)NCc2ccccc2F)[C@@H](OC(=O)NCc2ccccc2F)CN(C(=O)OC(C)C)N1C(=O)OC(C)C)S(=O)(=O)c1ccc(C)cc1	-15%	1%	7.3µM*	-20	7.3µM*	x
CN(Cc1ccccc1)C(=O)CSc1nc(-c2ccc(F)cc2)cc(C(F)(F)F)n1	-54%	-10%	15µM*	x	21µM*	x
COc1ccc(CCC(=O)NCc2ccc3c(c2)CCN3C(=O)c2cccc(C)c2)cc1	-51%	u	4.6µM*	x	5.8µM*	x
O=C(CN1C(=O)COc2ccccc21)NCCc1ccc(Cl)cc1	2%	3%	-8%	x	-4%	x
CCn1c(C)c(C)c2cc(C(=O)Nc3cccc(Cl)c3)ccc21	-20%	3%	18µM*	u	u	-12%
Cc1ccc(NC(=O)C(C)OC(=O)/C=C/c2ccccc2)cc1S(=O)(=O)N1CCOCC1 (configuration not stated)	13%	-17%	u	25	u	-4%
Cc1ccc(SCC(=O)NNC(=O)c2ccccc2)c(C)c1	1%	8%	u	-7	-23%	0%
COc1cccc(/C=N/n2c(-c3ccco3)nc3ccccc3c2=O)c1	-19%	-5%	18µM*	2	u	-8%
CCC1CN(CCNC(=O)c2cccc3nccnc23)Cc2cc(OC)ccc2O1 (configuration not stated)	x	x	u	x	9%[9.04 µM]	x
Cc1cccc(N2CCN(C(=S)Nc3ccc4nc(N5CCN(C)CC5)cc(C)c4c3)CC2)c1C	-21%	-20%	1µM*	4	1.3µM*	20%
COc1cccc(C(=O)NCC(c2ccc3c(c2)OCO3)N2CCOCC2)c1 (configuration not stated)	5%	-11%	-17%	x	-19%	x
Cc1ccc(NC(=O)c2c(C)nc(Nc3nc4ccccc4o3)nc2C)cc1	-17%	0%	-16%	u	-25%	-3%
C=CCNC(=O)C(=O)NCC(c1ccc2c(c1)OCO2)N1CCN(c2ccc(F)cc2)CC1 (configuration not stated)	10%	2%	u	36	16µM*	-2%
CCOC(=O)N1CCN(C(=O)c2cc3c(=O)[nH]c4ccccc4c3s2)CC1	-84%	-3%	16µM*	-16	u	8%
CCCCn1c(N)c(N(CCOC)C(=O)C2CCCN(C(=O)c3ccc(Cl)cc3)C2)c(=O)[nH]c1=O (configuration not stated)	13%	2%	5%	16	27%	22%
COc1ccc(CNCCNC(=O)c2nonc2N)cc1OC	-14%	19%	-19%	-4	-1%	4%
CCCCNC(=O)CCCn1c(=O)[nH]c2ccc(Br)cc2c1=O	-26%	1%	-30%	-22	-11%	0%
Cc1ccc(OCCNC(=O)CNC(=O)Cc2cccc3ccccc23)cc1	-12%	6%	-16%	x	-27%	x
O=C(Nc1ccc(Oc2cccnc2)cc1)c1cccc([N+](=O)[O-])c1	5%	-3%	u	-56*	u	1%
O=C(NCCc1ccc(Cl)cc1)C1(c2cccs2)CCOCC1	-12%	15%	-28%	x	-15%	x
Cc1ccc(NC(=S)Nc2ccc(F)cc2)c(C)c1	-24%	1%	-24%	-59*	-11%	4%
Cc1n[nH]c(C)c1S(=O)(=O)N1CCCC(C(=O)NC2CCCc3ccccc32)C1 (configuration not stated)	-1%	-18%	18µM*	6	21µM*	-2%
Cc1ccc(S(=O)(=O)N(C)Cc2ccc(C(=O)NN=C3C4CC5CC(C4)CC3C5)cc2)cc1	-3%	-8%	-23%	14	2%	1%
Cc1sc2ncnc(NCC(O)c3ccc([N+](=O)[O-])cc3)c2c1C (configuration not stated)	-25%	1%	2.9µM*	-55*	7.3µM*	-2%
